Results as given in PubChem BioAssay AID686978 (National Center for Advancing Translational Sciences (NCATS), 2013).
Screen size: about 420,000 compounds; about 64,000 (15%) were called active. Another 27% or so got no clear call; they are omitted. Calls follow the shape of the dose curve; as a rule, active = well fitted inhibition curve with a large enough effect; inconclusive = small, poorly fitted or top-dose-only effect; inactive = flat fitted curve, though single readings scatter. Not all results are given here.

test: qHTS for Inhibitors of human tyrosyl-DNA phosphodiesterase 1 (TDP1): qHTS in cells in absence of CPT; conditions: DT40 Tdp1-/- hTDP1 cells, no CPT, ATP luminescence, 48 h; activity change, negative = growth inhibition: at 46.2 µM (top of the series); also: nearly all actives have a fitted effect of over 55% in size
Summary of the method: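 Chicken DT40 Tdp1-/- cells complemented with human TDP1, screened without camptothecin (DMSO vehicle only), 400 cells/well. Compounds pin-transferred, cells incubated at 37 °C for at least 48 hr. Growth read as ATP-dependent luminescence (CellTiter-Glo, 30 min at RT).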
% is scaled to controls: 0 for no effect and ±100 for the full control effect; potency is read from the fitted curve at half-maximal effect.

SMILES	activity change, negative = growth inhibition	Potency
Cc1ccc(Cn2cc(CN3CC(N4CCN(C)CC4)CS3(=O)=O)nn2)cc1 (centres undefined)	-22.6% (inactive)	–
Cc1ccc(N=Cc2c(O)cc(C)oc2=O)c(C)c1	-7.95% (inactive)	–
COc1ccc(CCNC(=O)COC(=O)Cc2cccc(F)c2)cc1	-11.1% (inactive)	–
COc1ccc(OC)c(C(=O)CSc2nnc(-c3cccs3)o2)c1	-23.3% (inactive)	–
CCc1ccccc1NC(=O)CSc1nnc([C@@H](NC(=O)OC(C)(C)C)C(C)CC)o1 (some centres undefined)	-10% (inactive)	–
O=C(/C=C/c1ccc(Cl)cc1)NCCCn1ccnc1	0.819% (inactive)	–
Cc1c(CC(=O)NCCCCCC(=O)O)c(=O)oc2cc3occ(-c4ccccc4)c3cc12	-18.2% (inactive)	–
CCOC(=O)CC(NC(=O)C1c2ccccc2Oc2ccccc21)c1ccc(C)cc1 (centres undefined)	-27.3% (inactive)	–
O=C(CCNS(=O)(=O)c1ccc(Br)s1)NCc1ccccc1Cl	-6.47% (inactive)	–
O=C(Nc1c2c(nn1-c1cccc(Cl)c1)CS(=O)(=O)C2)c1cccs1	13.2% (inactive)	–
CCc1cc2c(NC(Cc3ccccc3)C(=O)O)ncnc2s1 (centres undefined)	17.1% (inactive)	–
CCc1[nH]nc(C(=O)N2CCCC(CO)(Cc3ccc(F)cc3F)C2)c1C (centres undefined)	-24.1% (inactive)	–
O=C1NC(=O)C(CCc2ccccc2)(c2ccccc2)N1 (centres undefined)	-19.1% (inactive)	–
O=C1CC(N2CCN(c3ccc(F)cc3)CC2)C(=O)N1c1ccccc1 (centres undefined)	-10.2% (inactive)	–
O=S(=O)(ON(c1ccccc1)S(=O)(=O)c1ccccc1)c1ccccc1	-27.9% (inactive)	–
Cc1ccccc1Cn1nc(C)c(NC(=O)C(F)(F)F)c1C	9% (inactive)	–
C=C1CCN([C@@H](Cc2ccccc2)C(=O)N2CCOCC2)S(=O)(=O)c2ccccc21	-13.4% (inactive)	–
CC1=NN(C(N)=S)C(=O)C1N=Nc1cc(Cl)ccc1Cl (centres undefined)	–	3.66 µM (active)
CCn1cc(C(=O)NCCC(=O)NCCO)c(=O)c2cc3c(cc21)OCO3	-3.37% (inactive)	–
CC(C)(C)n1nc2c(c1NC(=O)c1ccc(S(=O)(=O)N3CCCC3)cc1)CS(=O)C2 (centres undefined)	-21.6% (inactive)	–
C[C@@H]1CN([C@H](C)CO)C(=O)c2cc(NC(=O)NC3CCCCC3)ccc2O[C@H]1CN(C)S(C)(=O)=O	1.34% (inactive)	–
CC(C)CC1(C(=O)NCc2ccccn2)C=CCN1C(=O)c1ccccc1 (centres undefined)	-15.5% (inactive)	–

SMILES	activity change, negative = growth inhibition	Potency
c1ccc(Nc2nc(N3CCOCC3)c3ccccc3n2)cc1	–	16.4 µM (active)
CCn1nc(C)cc1C(=O)N1CCCC(C(=O)c2cccc(OC)c2)C1 (centres undefined)	-29.3% (inactive)	–
O=c1cc(-c2ccccc2)n2c(SCc3ccccc3)nnc2[nH]1	1.75% (inactive)	–
CSc1ccc(S(=O)(=O)N2CCC(C(=O)NCCc3ccccc3)CC2)cc1	12.2% (inactive)	–
Cc1nn(Cc2ccccc2)c(C)c1C(=O)N1CCN(CC(=O)Nc2ccccc2Cl)CC1	–	23.1 µM (active)
CCNCCC(=O)N1c2ccccc2Sc2ccc(NC(=O)OCC)cc21	–	13 µM (active)
Cc1ccc(/C=N/NC(=O)c2sccc2OCc2ccc(F)cc2)cc1	–	18.4 µM (active)
CC(=O)N1N=C(c2ccccc2)OC1c1cccnc1 (centres undefined)	-18.3% (inactive)	–
CCCCn1c(N)c(N(CC)C(=O)c2ccccc2C(F)(F)F)c(=O)[nH]c1=O	3.68% (inactive)	–
O=C(N/N=C/c1ccc([N+](=O)[O-])o1)c1cccc(S(=O)(=O)N2CCOCC2)c1	–	18.4 µM (active)
O=C(Nc1ccc(C(=O)O)cc1)/C(=C/c1ccc([N+](=O)[O-])cc1)NC(=O)c1ccccc1	-11.3% (inactive)	–
COc1c(C=O)c(CCN(C)C(=O)c2ccc(F)cc2)cc2c1OCO2	-2.12% (inactive)	–
O=C(CN1C(=O)COc2ccc(Cl)cc21)N1CCOCC1	7.52% (inactive)	–
Cc1ccccc1Nc1scc(-c2ccc(Br)cc2)[n+]1-c1ccccc1C	–	29.1 µM (active)
COc1ccc(CN2CN(C3CCCC3)CSC2=S)cc1	–	4.61 µM (active)
CC1(C(=O)NCc2ccccc2)CN(S(C)(=O)=O)CC(=O)N1CC(F)(F)F (centres undefined)	-11.4% (inactive)	–
Cc1ccc2c(O)c(Cc3ccccc3)c(=O)[nH]c2n1	-11.8% (inactive)	–
CCOC(=O)c1c(C)[nH]c(C)c1C(=O)CSc1nc(N)cc(N)n1	-4.75% (inactive)	–
CCCCc1nc2ccccc2c(NC(=O)CN2CCN(C)CC2)c1CCC	-12.6% (inactive)	–
Cc1ccc(Cl)cc1-c1ccc(/C=N/n2cnnc2)o1	-2.4% (inactive)	–
CN1C(=O)c2ccc(NC(=O)c3c(F)c(F)c(F)c(F)c3F)cc2C1=O	-20.5% (inactive)	–
Cc1ccccc1NC(=O)NCC1CCN(Cc2cccc(Cl)c2)CC1	0.533% (inactive)	–

SMILES	activity change, negative = growth inhibition	Potency
CCCOc1ccccc1C1CC(=O)Nc2cc3c(cc21)OCO3 (centres undefined)	–	1.84 µM (active)
O=C(OCCOCn1cc(Br)c(=O)[nH]c1=O)c1ccccc1	-9.32% (inactive)	–
O=C(CN1CCOCC1)Nc1c(-c2ccccc2)c2cc(Br)ccc2[nH]c1=O	-15.2% (inactive)	–
Cc1ccc(C(=O)NNC(=O)c2ccc3c(c2)OCCO3)cc1	20.7% (inactive)	–
COc1ccccc1C1C(C(=O)N2CCCCC2)=C(C)Nc2nc3ccccc3n21 (centres undefined)	2.64% (inactive)	–
COC(=O)c1sc(NC(=O)c2csc3c2CCCC3)nc1C	–	23.1 µM (active)
COc1ccccc1S(=O)(=O)c1c(C)cc(C)[nH]c1=O	3.84% (inactive)	–
O=C(CSc1ccc(-c2ccccn2)nn1)Nc1ccccc1	–	18.4 µM (active)
COc1ccc(S(=O)(=O)NCC(c2ccc(N(C)C)cc2)N2CCc3ccccc32)cc1OC (centres undefined)	-27.6% (inactive)	–
COC(=O)Cc1ccc(OCC(=O)NC2CCCC2)cc1	0.278% (inactive)	–
CCCCN1C(=O)CC(N2CCOCC2)C1=O (centres undefined)	-1.99% (inactive)	–
COC(=O)COc1cccc2c(=O)n(CC(=O)NCCc3ccc(OC)c(OC)c3)ccc12	-6.18% (inactive)	–
CCCNC(=O)C1CC(=O)N(c2ccc(OCc3ccccc3)cc2)C1 (centres undefined)	-22.4% (inactive)	–
COc1ccccc1C(=O)NCCC(=O)NC1=NCCS1	-8.48% (inactive)	–
Cc1ccc(-n2ncc3c(=O)n(-c4ccc(C)c(C)c4)c(-c4ccco4)nc32)cc1	–	18.4 µM (active)
COCCCNC(=O)CNC(=S)N(Cc1cc(OC)c(OC)c(OC)c1)C1CCCC1	7.92% (inactive)	–
CC1CCc2c(sc(NC(=O)c3ccc(Cn4cc(Br)cn4)o3)c2C(N)=O)C1 (centres undefined)	-20.8% (inactive)	–
CCCCN1C(=O)/C(=C2/C=CC=CN2C)SC1=S	-20.2% (inactive)	–
COc1ccc(C2CC(=O)c3c(O)cc(OC4OC(COC5OC(C)C(O)C(O)C5O)C(O)C(O)C4O)cc3O2)cc1O (centres undefined)	0.352% (inactive)	–
CCCCCCCCCCCCC(NC(C)=O)(C(=O)OCC)C(=O)OCC	–	20.6 µM (active)
